PMC5540273 (PLoS ONE, 2017)

Test system: BMPR1A
Conditions: concentration: 1 μM,replicates: in singlicate; n = 1
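Further: KINOMEscan kinase panel screen.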

Compound | %Inh
OCCn1cc(-c2cnc3nnn(Cc4ccc5ncccc5c4)c3n2)cn1 | 7%
CCN1CCN(CCCC(=O)Nc2n[nH]c3nc(-c4ccc(O)cc4)c(Br)cc23)CC1 [SB-731579] | 0%
C[C@@H]1CNc2c(sc3ccc4nc(-c5ccncc5)ccc4c23)C(=O)N1 | 12%
COc1cccc(CNC(=O)NC2CCN(c3ccnc(Nc4cc(OC)c(OC)c(OC)c4)n3)C2)c1 (stereo not shown) [GSK1379765] | 0%
CCn1c(-c2nonc2N)nc2cncc(CNC3CCNCC3)c21.Cl [SB-747651] | 0%
O=C(NCC1CC1)c1ccc(-c2cc(C(=O)NC3CC3)ccc2F)cc1 [GW810445] | 0%
COc1cccc(OC)c1C(=O)Nc1cccc(-c2nn3ccccc3c2-c2ccnc(Nc3cccc(F)c3)n2)c1 [GSK361065] | 9%
Cn1cc(-c2cccc3c(N)c(C(N)=O)nnc23)cn1 | 16%
CC(C)S(=O)(=O)N1CCN(Cc2ccc3c(c2)nc(NC(=O)c2ccsc2)n3C[C@H](O)c2ccccc2)CC1 [GW635815] | 15%
Cc1ccc(CC(=O)N2CCc3cc(-c4cn(C)c5ncnc(N)c45)ccc32)cc1 [GSK2634758] | 0%
CCn1c(-c2nonc2N)nc2cncc(Br)c21 [SB-738004] | 0%
O=C(Nc1ccccc1)c1cccc(Oc2ccc3nccn3n2)c1 | 0%
COC(=O)Nc1nc2cc(Oc3ccc(NC(=O)Nc4cc(C(F)(F)F)ccc4Cl)cc3)ccc2[nH]1.Cl [GW697465] | 0%
O=C1NCCc2[nH]c(-c3ccncc3)cc21 | 27%
CNC(=O)c1ccccc1Nc1nc(Nc2cccc(CS(C)(=O)=O)c2)ncc1C.O=CO [GSK1520489] | 0%
O=C(Nc1cccc(Oc2ccc3nccn3n2)c1)Nc1cccc(C(F)(F)F)c1 | 0%
COc1ccc(Nc2nccc(N3CCC(NC(=O)c4cccc(C#N)c4)C3)n2)cc1 (stereo not shown) [GSK1379730] | 6%
COc1cc2nccc(Nc3ccc(Oc4ccccc4)cc3)c2cc1OC.Cl [GI261656] | 0%
C[C@@H](Oc1cc(-n2cnc3ccc(-c4ccncc4)cc32)sc1C(N)=O)c1ccccc1Cl [GSK483724] | 0%

Compound | %Inh
CC(=O)Nc1ccc(-c2cc3ncnc(SCC(=O)O)c3s2)cc1 | 8%
NC(=O)c1ccc(-c2cc3ncnc(SCC(=O)O)c3s2)cc1 | 0%
COc1cc(Nc2nccc(N3CCC(NC(=O)c4cccc(C#N)c4)C3)n2)cc(OC)c1OC (stereo not shown) [GSK1379751] | 0%
Cn1ccc2ncnc(Oc3ccc(NC(=O)Nc4cc(C(C)(C)C)on4)c(Cl)c3)c21 | 7%
Cn1ccc2ncnc(Oc3ccc(NC(=O)Nc4cccc(C(F)(F)F)c4)c(F)c3)c21 | 0%
CC(=O)Nc1nc2cnc(Nc3cc(NC(=O)c4cccc(CC(C)(C)C#N)c4)ccc3C)nc2s1 | 0%
c1ccc(Oc2ccc(Nc3ccnc4ccc(-c5ccccn5)cc34)cc2)cc1 [GW407034] | 11%
COC(=O)c1cccc(NC(=O)NC2CCN(c3ccnc(Nc4cc(OC)c(OC)c(OC)c4)n3)C2)c1 (stereo not shown) [GSK1379767] | 11%
Cc1cccc(-c2nc(Nc3ccncc3)c3sccc3n2)n1 [GW869641] | 4%
CC(=O)c1c(-c2ccncc2)[nH]c(-c2ccncc2)c1C [GW493036] | 0%
Cc1nnc(-c2ccc3occ(-c4ccc(S(C)=O)cc4)c3n2)o1 (stereo not shown) | 0%
Cc1ccc2c(-c3ccnc(Nc4ccc(C(F)(F)F)cc4)n3)cnn2n1 [GW819776] | 13%
Cn1ccc2ncnc(Oc3ccc(NC(=O)Nc4cncc(C(F)(F)F)c4)c(Cl)c3)c21 | 0%
Cl.Nc1n[nH]c2cc(-c3ccccn3)ccc12 [GSK2189892] | 0%
C[C@@H](Oc1cc(-n2cnc3cc(-c4cnn(C)c4)ccc32)sc1C(N)=O)c1ccccc1Cl [GSK580432] | 19%
CN1CCN(CCCNc2nccc(-c3c(-c4ccc(F)cc4)nn4cc(C(N)=O)ccc34)n2)CC1 [GW622475] | 0%
O=C(Nc1n[nH]c2cc(-c3ccco3)ccc12)C1CC1 [SB-737447] | 0%
NC(=O)Nc1sc(-c2ccc(F)cc2)cc1C(N)=O [GW789449] | 6%
